Nine compounds from PubChem BioAssay can be followed below.

Active and inactive are the calls of the source.

Experiment [1] is described as follows: optical density shifts of acrAB sulA E. coli – strain DRC41, OD650, 48 h, E. coli filamentation inducer project, primary screen (AID 1152).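 Also: E. coli MC1000 strain DRC41 lacking acrAB efflux pump and sulA.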 The settings on record: higher = more signal, called active from +8 up or from −8 down.
Experiment [2] can be described thus: probe aLefty1 binding on compound microarray – biochemical, small-molecule microarray, 635/667 nm fluorescence, primary screen (AID 1153).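 Also: score merges spot fluorescence with signal-to-noise ratio from the scanned slide images.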 The settings on record: higher = more signal.
Experiment [3] is described as follows: plasmodial surface anion channel blockers, osmotic lysis – cell-based, P. falciparum Indochina, OD700, 1 h, primary screen (AID 1154). The settings on record: P. falciparum Indochina infected RBC osmotic lysis, higher = more signal, called active from +8 up or from −8 down.
Experiment [4] is described as follows: plasmodial surface anion channel blockers, osmotic lysis – cell-based, P. falciparum Indochina, OD700, 2 h, primary screen (AID 1155).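 Also: lysis reports solute entry through the parasite surface anion channel PSAC.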 The settings on record: P. falciparum Indochina infected erythrocytes, higher = more signal, called active from +8 up or from −8 down.
Experiment [5] can be described thus: changes in parasitized red cell lysis, either direction – P. falciparum Indochina, OD700, 3 h, PSAC antagonist project, primary screen (AID 1156). The settings on record: P. falciparum-infected erythrocytes, osmotic lysis, higher = more signal, called active from +8 up or from −8 down.
A short description of experiment [6]: plasmodial surface anion channel blockers, osmotic lysis – cell-based, P. falciparum Indochina, OD700, 18 h, primary screen (AID 1157). The settings on record: P. falciparum Indochina infected erythrocytes, osmotic lysis OD700, 18 h; higher = more signal, called active from +8 up or from −8 down.
Experiment [7] in a line: S6 kinase pathway phospho-S6 level changes – cell-based, A549, cytoblot, luminescence, serum-stimulated, primary screen (AID 1158).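 Also: serum-stimulated A549 lung adenocarcinoma cells; signal is phosphorylated S6 detected by cytoblot immunostaining with HRP secondary.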 The settings on record: 5 h, higher = more signal.
Experiment [8] addresses NADPH oxidase 2 (Homo sapiens) (UniProt P04839). The experiment in a line: compounds shifting NOX2 Amplex Red fluorescence – cell-based, HEK293-NOX2, PMA-stimulated, NOX inhibitor project, primary screen (AID 1159). Also: test concentration not given here. The settings on record: 45 min, higher = more signal, called active from +8 up or from −8 down.
Experiment [9] addresses NADPH oxidase 4 (Homo sapiens) (UniProt Q9NPH5). The experiment can be described thus: compounds shifting NOX4 Amplex Red fluorescence – cell-based, HEK293-NOX4, tetracycline-induced, NOX inhibitor project, primary screen (AID 1160). The settings on record: HEK293-NOX4, Amplex Red H2O2 fluorescence, 45 min; higher = more signal, called active from +8 up or from −8 down.
Experiment [10] has as its target NADPH oxidase 5 (Homo sapiens) (UniProt Q96PH1). The experiment in a line: compounds shifting NOX5 Amplex Red fluorescence – cell-based, HEK293-NOX5, NOX inhibitor project, primary screen (AID 1161). The settings on record: HEK293-NOX5, ionomycin, 45 min, higher = more signal.

Sequence of NADPH oxidase 4 (Homo sapiens) (Q9NPH5 whole entry, looked up): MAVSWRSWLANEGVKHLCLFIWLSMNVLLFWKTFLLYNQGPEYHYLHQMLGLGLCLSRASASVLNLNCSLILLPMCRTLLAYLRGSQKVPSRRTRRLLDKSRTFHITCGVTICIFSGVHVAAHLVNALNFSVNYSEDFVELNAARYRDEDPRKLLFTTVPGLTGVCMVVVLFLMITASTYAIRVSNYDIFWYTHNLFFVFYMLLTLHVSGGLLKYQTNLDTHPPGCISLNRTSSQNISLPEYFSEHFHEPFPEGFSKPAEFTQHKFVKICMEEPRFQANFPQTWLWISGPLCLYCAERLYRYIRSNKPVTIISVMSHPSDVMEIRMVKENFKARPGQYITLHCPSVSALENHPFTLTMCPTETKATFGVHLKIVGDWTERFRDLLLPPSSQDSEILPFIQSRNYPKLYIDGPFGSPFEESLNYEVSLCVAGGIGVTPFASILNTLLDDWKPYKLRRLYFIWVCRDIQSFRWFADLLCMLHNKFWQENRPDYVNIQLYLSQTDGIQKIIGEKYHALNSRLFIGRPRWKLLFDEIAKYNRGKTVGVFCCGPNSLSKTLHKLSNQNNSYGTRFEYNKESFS
Sequence of NADPH oxidase 5 (Homo sapiens) (Q96PH1 whole entry, looked up): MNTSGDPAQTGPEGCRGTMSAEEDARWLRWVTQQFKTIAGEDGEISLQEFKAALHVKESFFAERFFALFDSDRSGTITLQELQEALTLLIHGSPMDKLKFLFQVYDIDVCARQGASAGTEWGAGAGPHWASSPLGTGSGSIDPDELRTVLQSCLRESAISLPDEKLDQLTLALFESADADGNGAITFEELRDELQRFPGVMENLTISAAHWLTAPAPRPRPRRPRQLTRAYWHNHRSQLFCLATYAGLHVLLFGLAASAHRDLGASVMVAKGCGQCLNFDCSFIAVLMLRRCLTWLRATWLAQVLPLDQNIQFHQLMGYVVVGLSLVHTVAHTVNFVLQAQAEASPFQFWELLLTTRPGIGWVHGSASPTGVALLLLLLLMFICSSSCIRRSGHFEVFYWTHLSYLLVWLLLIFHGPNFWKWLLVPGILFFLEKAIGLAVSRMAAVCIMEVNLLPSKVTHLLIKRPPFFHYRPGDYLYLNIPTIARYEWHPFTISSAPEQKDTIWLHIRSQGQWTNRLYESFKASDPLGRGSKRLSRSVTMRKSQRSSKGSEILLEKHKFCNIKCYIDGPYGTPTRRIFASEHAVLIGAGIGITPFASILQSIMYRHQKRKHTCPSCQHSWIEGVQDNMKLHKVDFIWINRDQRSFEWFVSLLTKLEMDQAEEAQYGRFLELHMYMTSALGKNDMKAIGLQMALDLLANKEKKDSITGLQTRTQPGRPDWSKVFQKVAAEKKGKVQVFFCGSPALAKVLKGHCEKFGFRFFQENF
Sequence of NADPH oxidase 2 (Homo sapiens) (P04839 whole entry, looked up): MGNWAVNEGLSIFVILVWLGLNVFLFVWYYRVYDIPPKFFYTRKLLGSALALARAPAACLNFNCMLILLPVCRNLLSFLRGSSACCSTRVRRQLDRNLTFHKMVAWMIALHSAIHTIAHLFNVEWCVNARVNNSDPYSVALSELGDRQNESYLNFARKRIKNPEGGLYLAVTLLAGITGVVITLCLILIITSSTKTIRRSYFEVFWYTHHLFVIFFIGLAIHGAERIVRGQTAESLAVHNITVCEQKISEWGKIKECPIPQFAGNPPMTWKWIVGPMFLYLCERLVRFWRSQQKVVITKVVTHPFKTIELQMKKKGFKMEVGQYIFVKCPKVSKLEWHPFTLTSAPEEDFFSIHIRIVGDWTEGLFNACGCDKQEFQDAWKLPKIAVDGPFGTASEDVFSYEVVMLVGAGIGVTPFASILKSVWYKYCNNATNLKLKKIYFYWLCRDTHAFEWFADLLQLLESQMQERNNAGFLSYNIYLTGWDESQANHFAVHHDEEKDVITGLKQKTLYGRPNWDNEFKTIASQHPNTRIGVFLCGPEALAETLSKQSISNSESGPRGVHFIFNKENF

Take `C=CCOC(=O)[C@@H]1[C@H]2C(=O)O[C@H](c3ccccc3)[C@H](c3ccccc3)N2[C@H](c2ccc(OCCOC(=O)[C@@H]3C[C@@H]4C(=O)N[C@@H](Cc5ccccc5)C(=O)N4[C@@H]3c3cccc(OCCO)c3)cc2)[C@@]12C(=O)Nc1ccc(I)cc12`: the z-score in experiment [1] is 0.264 (inactive); in [3] it was 9.36 (active); in experiment [4] it was 2.8 (inactive); in [5], 2.09 (inactive); in experiment [6] it was 1.31 (inactive); in experiment [7] it was -0.479. In addition, the z-score in experiment [8] was 1.03 (inactive); in experiment [9], -1.02 (inactive); in [10], 0.727. This compound also yielded a composite z-score in [2] of 0.706.

In the case of `O=C1O[C@H](c2ccccc2)[C@H](c2ccccc2)N2[C@H]1[C@@H](C(=O)O)[C@]1(C(=O)Nc3ccc(C#CC4(O)CCCCCC4)cc31)[C@H]2c1ccc(OCCO)cc1`, the z-score in experiment [1] is -1.21 (inactive); in [3] it was 1.14 (inactive); in experiment [4], -0.795 (inactive); in experiment [5] it was -9.96 (active); in experiment [6], -0.71 (inactive); in experiment [7], -0.424. Further, the figures for the z-score in [8], in experiment [9] and in experiment [10] were 2.71 (inactive), -0.335 (inactive) and 1.25, respectively. The compound also showed a composite z-score in experiment [2] of -0.031.

Take `COCCOC(=O)N1C(=O)[C@@]2(c3ccccc31)[C@H](C(=O)Nc1nc3ccccc3s1)[C@H]1C(=O)O[C@H](c3ccccc3)[C@H](c3ccccc3)N1[C@@H]2c1ccc(OCCO)cc1`: the z-score in experiment [1] was 0.258 (inactive); in experiment [3] it was 4.45 (inactive); in experiment [4], 1.76 (inactive); in [5], 0.505 (inactive); in experiment [6], 1.63 (inactive); in experiment [7], 0.44. In addition, the z-score in experiment [8] is -0.207 (inactive); in experiment [9], 0.842 (inactive); in experiment [10] it was 2.22. The same compound displayed a composite z-score in experiment [2] of 0.258.

`C=C[C@@H](COC(C)=O)N(Cc1ccccc1[N+](=O)[O-])S(=O)(=O)c1ccc(Br)cc1`: the z-score in experiment [1] was 1.43 (inactive); in [3] it was 2.44 (inactive); in experiment [4], -0.407 (inactive); in experiment [5], -0.885 (inactive); in experiment [6] it was -0.709 (inactive); in [7], 3.16. In addition, the figures for the z-score in [8], in [9] and in experiment [10] were -4.3 (inactive), -0.628 (inactive) and -1.98, respectively. The composite z-score in experiment [2] is -0.339.

Regarding `CO[C@H]1O[C@H](CO)[C@@H](OC(=O)Nc2ccc(Oc3ccccc3)cc2)[C@H](OC(=O)Nc2ccccc2)[C@H]1OC(=O)Nc1ccccc1`, the z-score in experiment [1] is 0.415 (inactive); in experiment [3] it was 3.14 (inactive); in experiment [4], 1.09 (inactive); in experiment [5] it was 1.4 (inactive); in experiment [6] it was 0.766 (inactive); in experiment [7], 0.696. Besides, the z-score in experiment [8] was -0.909 (inactive); in experiment [9] it was -3.18 (inactive); in [10], -0.854. The compound also gave a composite z-score in [2] of 0.407.

As to `COCCCNC(=O)[C@@]1(c2ccc([N+](=O)[O-])cc2)CC(=O)N(CC23CC4CC(CC(C4)C2)C3)[C@@H]1c1ccc(CO)cc1`, the z-score in [1] was 0.697 (inactive); in experiment [3], 4.55 (inactive); in experiment [4] it was 0.958 (inactive); in experiment [5] it was 1.47 (inactive); in experiment [6] it was 0.888 (inactive); in [7] it was 0.0694. Besides, the z-score in experiment [8] is -0.237 (inactive); in experiment [9] it was -1.44 (inactive); in experiment [10], -1.74. The composite z-score in experiment [2] was determined as 0.616.

Take `C=CCN1C(=O)[C@]2(O[C@H](CCO)[C@@H]([Si](C)(C)c3ccc(OC)cc3)[C@@H]2C)c2cc(NC(=O)[C@H](C)O)ccc21`: the z-score in [1] is -0.589 (inactive); in [3], 9.01 (active); in experiment [4] it was 2.65 (inactive); in [5] it was -0.212 (inactive); in [6], 1.43 (inactive); in [7], 1.23. The z-score in experiment [8] is 0.911 (inactive); in experiment [9], 1.26 (inactive); in experiment [10], 0.375. The compound also had a composite z-score in [2] of 0.174.

On to `CC(C)OC(=O)CC(=O)CC(O)c1ccc(C#N)cc1` (stereo not given), for which the z-score in [1] is 0.567 (inactive); in [3], 1.96 (inactive); in experiment [4], -0.344 (inactive); in [5] it was -0.745 (inactive); in experiment [6] it was -1.79 (inactive); in experiment [7] it was 1.02. The z-score in [8] is 0.574 (inactive); in experiment [9], -0.518 (inactive); in [10], -0.252. Moreover, the composite z-score in experiment [2] amounted to 0.213.

In the case of `COC(=O)[C@@]1(Cc2ccc(OC)cc2)[C@H]2c3cc(C(=O)N4CCCC4)n(Cc4cc(F)cc5c4OCOC5)c3C[C@H]2CN1C(=O)c1ccccc1`, the z-score in [1] was -2.14 (inactive); in [3] it was 1.15 (inactive); in experiment [4] it was 0.142 (inactive); in experiment [5], 0.951 (inactive); in experiment [6] it was 0.522 (inactive); in experiment [7] it was -0.0863. For the same compound, the z-score in [8] was -0.327 (inactive); in experiment [9], -1.94 (inactive); in experiment [10], -1.06. Besides, the composite z-score in [2] was -0.12.
